# Source: PubChem BioAssay (National Center for Advancing Translational Sciences (NCATS))
# mTORC1 inh: Acumen qHTS Assay for Inhibitors of the mTORC1 Signaling Pathway in MEF (Tsc2-/-, p53-/-) Cells: Sytravon; Tsc2-/- p53-/- MEF, phospho-rpS6 immunofluorescence/PI, 24 h; Potency, µM (top dose mostly 38.3 µM), most hits filed as inhibitors; 44,000 tested, 0.78% active; also: nearly all actives have a fitted effect of over 50% in size
#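 Read-out: phospho-S6 Alexa-488 intensity over PI intensity per well, scored as % active cells using thresholds from rapamycin (7.5 nM) and DMSO controls. Tsc2-/-, p53-/- MEFs exposed to compound for 24 h; PI cell count recorded as viability.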
# OvCa metastasis: Primary qHTS assay for Inhibitors of ovarian cancer metastasis using an organotypic tumor microenvironment (TME) model | AID 1963576, 2024 | SKOV3ip1-GFP adhesion/invasion on 3D omental model, fluorescence | Potency, µM (titrated, usually from 45.8 µM), usual class: inhibitors | 46,000 tested, 0.1% active; also: nearly all actives have a fitted effect of over 65% in size
#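 qHTS, 4-pt dose (0.36-46 umol/L); SKOV3ip1-GFP, 1,200 cells/well, no FBS; primary omental fibroblast/mesothelial co-culture 48 h pre-grown; 2 h RT + 16 h 37 C; PBS wash, 4% PFA; GFP count 488/509 nm.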
# S16 viability: Cell viability qHTS assay in S16 Pmp22-F2sN cells | Potency, µM (top dose mostly 57.5 µM), most hits filed as cytotoxic | S16 Pmp22-F2sN Schwann cells viability, CellTiter-Glo, 24 h | 43,000 tested, 0.48% active; also: nearly all actives have a fitted effect of over 65% in size
#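 S16 Schwann cells carrying the Pmp22-F2sN reporter, seeded in 1536-well format, were exposed to library compounds for 24 h at 37C. Viability was read as CellTiter-Glo luminescence after 15 min at room temperature.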
# p53null 32C kill: qHTS Screen for Compounds that Selectively Target Cancer Cells with p53 Mutations: Cytotoxicity of p53 Null Cells at the Permissive Temperature. AID 903, 2007. H1299-neo p53 null cells, ATP luminescence, 24 h, 32C. 55,000 tested, 0.62% active. Potency, µM (top dose mostly 46.1 µM), most hits filed as cytotoxic; also: nearly all actives have a fitted effect of over 55% in size
#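 Cytotoxicity: H1299-neo (no p53), 32C, 24 h treatment. Concentrations up to 46 uM. Readout cellular ATP, luminescence. Normalization to DMSO basal and tamoxifen 100 uM maximal kill.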
# PMP22 txn prim: Cell-based coincidence reporter assay to measure PMP22 gene transcription in S16 Pmp22-F2sN cells - Primary screen; AID 1508649, 2021; Potency, µM (titrated, usually from 57.5 µM), hits mostly inhibitors; 43,000 tested, 2% active; S16 Pmp22-F2sN Schwann cells (luciferase reporters placed in the Pmp22 gene), FLuc/NLuc coincidence luminescence, 24 h; active = clear falling dose curves in both reporters; inconclusive = both reporters move, but less clearly or upward; inactive = either reporter flat; the % is the NLuc reporter signal
#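 Schwann cells carrying the coincidence reporter were exposed to library compounds for 24 h at 37C, then lysed and read for FLuc and, after quenching, NLuc luminescence on a CCD imager.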
# p53null 39C tox: qHTS Screen for Compounds that Selectively Target Cancer Cells with p53 Mutations: Cytotoxicity of p53 Null Cells at the Nonpermissive Temperature. 55,000 tested, 0.97% active. H1299 p53-null (neo) cells, 39C, ATPlite viability, 24 h. Potency, µM (titrated, usually from 46.1 µM), usual class: cytotoxic. AID 904, 2007; also: nearly all actives have a fitted effect of over 50% in size
#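 Luminescent ATP signal reported cell survival after H1299 lines (neo, p53 null; or p53 A138V) received up to 46 uM compound and 24 hr incubation at 39C.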
# Hits are given with their value; . = inactive; ? = inconclusive; / = not tested or not shown. Most compounds without a hit are left out; they make up all but 3% or so of the library. Unless noted, calls follow the shape of the dose curve; as a rule, active = well fitted curve in the direction sought with a large enough effect; inconclusive = small, poorly fitted or top-dose-only effect, or another doubt; inactive = no such curve, though single readings can be large; an effect the other way counts as inactive or inconclusive.
SMILES,mTORC1 inh,OvCa metastasis,S16 viability,p53null 32C kill,PMP22 txn prim,p53null 39C tox
Cc1ccc(NC(=O)c2cccc(C(C)(C)C#N)c2)cc1Nc1ccc2ncn(C)c(=O)c2c1,/,.,/,/,/,/
COc1ccc(NC(=O)C(NC(=O)/C=C\c2ccc3c(c2)OCO3)c2ccccc2)cc1 (centres undefined),10µM,?,.,.,.,.
OC[C@H]1OC(O)C[C@@H](O)[C@H]1O (some centres undefined),/,.,/,/,/,/
CCCCc1ccc(Nc2cc(C)nc(-n3nc(C)cc3C)n2)cc1,.,.,?,.,15µM,13µM
COc1cccc(NC(=O)CSc2nnc3[nH]c(=O)cc(-c4ccccc4)n23)c1,.,.,.,?,.,?
Cn1cc(C2=C(c3c4n(c5ccccc35)CCC(CN)C4)C(=O)NC2=O)c2ccccc21 (centres undefined),/,.,/,/,/,/
Nc1nc(NCCNc2ncc(-n3ccnc3)c(-c3ccc(Cl)cc3Cl)n2)ccc1[N+](=O)[O-],/,.,/,/,/,/
Fc1ccc(-c2cn3cc(Cc4ccccc4Cl)sc3n2)cc1,.,.,.,?,.,7.9µM
Nc1c(C(=O)NCc2ccccc2)nnn1Cc1cccc(Br)c1,.,.,?,.,3µM,.
O=C(C=Cc1ccc(O)cc1)c1ccc(O)cc1O,/,.,/,/,/,/
CC(C)S(=O)(=O)c1oc(-c2cccs2)nc1S(=O)(=O)c1ccc(F)cc1,0.585µM,?,3.16µM,?,1.68µM,.
Cc1ccc(-n2ncc(C(=O)NCCN3CCCC3)c2C2CCN(C(=O)OC(C)(C)C)CC2)cc1,.,.,.,.,?,.
CCOC(=O)c1ccc(Nc2nc3nonc3nc2Nc2cccc(C)c2C)cc1,.,?,?,.,10.6µM,?
COc1ccc(F)c(F)c1C(=O)c1cnc(NC2CCN(S(C)(=O)=O)CC2)nc1N,/,.,/,/,/,/
Cc1ccccc1CNC(=O)CCCn1c(=O)c2cccn2c2ccccc21,.,.,.,.,16µM,.
CCCN1C(C(=O)c2ccccc2)=C(OC(=O)c2ccc(OC)cc2)c2ccccc2S1(=O)=O,.,.,.,.,?,.
Cc1ccc(C(C)(O)c2nc3ccccc3s2)c(C)c1 (centres undefined),/,.,/,/,/,/
c1ccc(N2CCN(c3ncnc4c3nc3n4CCCC3)CC2)cc1,.,.,?,.,?,.
COC(=O)c1ccc(-c2nc3cc(N)ccc3o2)cc1,/,/,/,?,/,.
CCOc1ccc(-n2c(SCC(=O)NC3CCCCC3)nc3c([nH]c4ccccc43)c2=O)cc1,.,.,.,.,.,.
CC(C)c1nn(-c2c(Cl)cccc2Cl)c2nc(Cc3ccc(OCCO)cc3)[nH]c(=O)c12,/,.,/,/,/,/
Cc1ccc2sc(N(CCCN(C)C)C(=O)c3ccco3)nc2c1C,11.7µM,.,?,.,?,?
Cc1ccc(NC(=O)CSc2nnc3[nH]c(=O)cc(-c4ccccc4)n23)cc1Cl,.,.,.,4µM,?,?
CCCS(=O)(=O)c1ncc(Cl)c(C(=O)N2CCN(c3ccc(OC)cc3)CC2)n1,?,.,5.01µM,?,5.97µM,.
Cc1ccc(O)c(NC(=O)c2noc3c2CCCCC3)c1,.,.,.,13µM,?,13µM
SMILES,mTORC1 inh,OvCa metastasis,S16 viability,p53null 32C kill,PMP22 txn prim,p53null 39C tox
O=S(=O)(NCC(c1ccco1)S(=O)(=O)c1cccs1)c1ccccc1 (centres undefined),.,.,31.6µM,.,?,.
Cc1ccc(CNC(=O)CN2C(=O)CSc3ccc(S(=O)(=O)N4CCCC4)cc32)cc1,.,.,.,.,.,12.6µM
Clc1ccc(-c2cn3cc(Cc4ccccc4)sc3n2)cc1,.,.,.,?,.,16µM
CC(C(=O)NCc1cccc(Br)c1)n1ncn2cccc2c1=O (centres undefined),0.58µM,.,.,?,.,13µM
CCc1ccc(S(=O)(=O)c2nnn3c2nc(Nc2ccc(NC(C)=O)cc2)c2sccc23)cc1,.,.,.,?,11µM,?
Cc1ccc(/C=C/C(=O)Nc2ccc(S(N)(=O)=O)cc2)o1,.,.,.,.,.,.
COCCNC(=O)CSc1nnc(NC(=O)Nc2ccc(C)cc2)s1,.,.,.,12.6µM,.,.
Clc1cccc(-n2ncc3c(N4CCCCCC4)ncnc32)c1,.,.,.,?,.,.
COc1cc([C@H]2Oc3cc([C@H]4Oc5cc(O)cc(O)c5C(=O)[C@H]4O)ccc3O[C@H]2CO)ccc1O,/,.,/,/,/,/
Cc1[nH]c(C=C2C(=O)Nc3ccc(S(=O)(=O)N(C)c4cccc(Cl)c4)cc32)c(C)c1C(=O)N1CCN(C)CC1,/,.,/,/,/,/
CNC(=O)c1cc2c(n(-c3ccc(C)cc3)c1=O)CC(C)(C)CC2=O,.,.,.,.,.,.
COc1ccc(NC(=O)Cn2nnc(C(=O)NCc3cccs3)c2N)cc1,.,.,.,.,.,.
COc1cccc(N2CCN(S(=O)(=O)c3ccc(-c4cnc(C5CC5)o4)cc3)CC2)c1,.,.,16µM,.,?,.
CCN1C(C(=O)c2ccccc2)=C(OC(=O)c2ccccc2OC)c2ccccc2S1(=O)=O,.,?,.,?,?,13µM
Cc1ccc(S(=O)(=O)Nc2cc(Cl)ccc2C(=O)Nc2nc(-c3ccccc3)cs2)cc1,/,.,/,/,/,/
COc1cccc(NC(=O)CSc2nnc(NC(=O)NC3CCCCC3)s2)c1,.,.,.,13µM,?,.
CCc1cccc(C)c1NC(=O)Cn1nc(C)n2cccc2c1=O,?,.,.,.,.,13µM
COC(=O)c1ccc(NS(=O)(=O)c2ccc3[nH]c4c(c3c2)CCCCC4)cc1,.,.,.,.,?,16µM
CCOc1cc2c(c(F)c1OCC)C(=N)N(CC(=O)c1cc(N3CCOCC3)c(OC)c(C(C)(C)C)c1)C2,/,.,/,/,/,/
CCOC(=O)N1CCN([N+]([O-])=NOc2ccc([N+](=O)[O-])cc2C#N)CC1,/,.,/,/,/,/
C=Cc1ccc(Cn2c(C(=O)O)c(CNCc3ccc(F)cc3)c3ccc(C)cc32)cc1,.,?,28.2µM,.,?,?
O=C(C=CC=Cc1ccc2c(c1)OCO2)N1CCCCC1,/,.,/,/,/,/
CCC(C(=O)NCCc1ccc(OC)c(OC)c1OC)n1nc(C)c2sc3ccccc3c2c1=O (centres undefined),.,.,?,.,?,.
